# PREPL inh – PREPL enzyme inhibitors, primary screen, biochemical, fluorescence polarization; Prolyl endopeptidase-like (Homo sapiens), Q4J6C6; recombinant PREPL, fluorescence polarization activity-based probe; inhibition, % at 5.96 µM; 320,000 tested, 0.68% active; AID 2751, 2010
# ATG4B inh – ATG4B protease inhibitors, primary screen, biochemical, fluorescence, uHTS | inhibition, % at 8.33 µM | ATG4B cleavage of LC3-PLA2, NBD-HPC fluorescence, 1 h | 340,000 tested, 0.51% active | Cysteine protease ATG4B (Homo sapiens), Q9Y4P1; in the data active means inhibition above about 40%
# MEKK3 PB1 HTS – modulators of MEKK3-MEK5 PB1 binding, primary screen, biochemical, wildtype MEKK3, multiplex bead flow cytometry, Alexa488-MEK5; Mitogen-activated protein kinase kinase kinase 3 (Homo sapiens), Q99759; bead-based flow cytometry, Alexa488-MEK5 binding to MEKK3; actives lie on both sides; 0 = blocked by unlabeled MEK5, 100 = vehicle; binding response (% of control), % at 10 µM; 290,000 tested, 1.4% active; AID 1529, 2009;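 active means binding response more than 3 SD above or below the average of its plate-row segment, actives on both sides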;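 further: Alexa488 bead fluorescence after subtracting the streptavidin-only scavenger bead signal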
# Target sequence (Q99759 whole entry, looked up): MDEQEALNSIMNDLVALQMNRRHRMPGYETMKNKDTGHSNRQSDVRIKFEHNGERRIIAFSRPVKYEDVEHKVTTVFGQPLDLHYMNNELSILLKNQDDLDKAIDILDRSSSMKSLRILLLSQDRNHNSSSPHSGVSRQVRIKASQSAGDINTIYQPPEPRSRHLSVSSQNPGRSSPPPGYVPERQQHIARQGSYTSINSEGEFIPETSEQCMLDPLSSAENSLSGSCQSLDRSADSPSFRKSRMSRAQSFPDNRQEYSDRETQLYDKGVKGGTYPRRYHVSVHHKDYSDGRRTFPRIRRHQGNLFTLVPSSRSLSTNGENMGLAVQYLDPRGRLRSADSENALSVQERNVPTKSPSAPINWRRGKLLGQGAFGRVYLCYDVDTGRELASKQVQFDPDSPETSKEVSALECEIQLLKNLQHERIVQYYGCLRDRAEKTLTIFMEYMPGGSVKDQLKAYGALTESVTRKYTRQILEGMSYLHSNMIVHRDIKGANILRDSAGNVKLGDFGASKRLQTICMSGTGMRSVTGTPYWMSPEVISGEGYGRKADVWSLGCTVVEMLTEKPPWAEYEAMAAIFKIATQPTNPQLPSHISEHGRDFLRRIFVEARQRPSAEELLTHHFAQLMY
# UBC13 polyUb – UBC13 polyubiquitin chain formation inhibitors, primary screen, biochemical, TR-FRET, uHTS; Ubiquitin-conjugating enzyme E2 N (Homo sapiens), P61088; inhibition, % at 20 µM; 330,000 tested, 0.47% active; in the data active means inhibition above about 45%, passing the limit was not always enough
# MEKK2mut PB1 HTS – MEK5 binding signal on mutant MEKK2 PB1, primary screen, biochemical, multiplex bead flow cytometry, Alexa488-MEK5 | Alexa488-MEK5 binding to MEKK2 mutant | percent response, % at 10 µM | 290,000 tested, 0.35% active; in the data active means percent response above about 24%, passing the limit was not always enough
# MEKK2 WT-MEK5 – modulators of MEK5 binding to wildtype MEKK2, primary screen, biochemical, multiplex bead flow cytometry, Alexa488-MEK5; Mitogen-activated protein kinase kinase kinase 2 (Homo sapiens), Q9Y2U5; Alexa488-MEK5 binding to MEKK2 WT; actives lie on both sides; binding response (% of control), % at 10 µM; 290,000 tested, 1.1% active; AID 1531, 2009; in the data active means binding response below about 67% or above about 130%
# PREPL confirm – human PREPL enzyme inhibitors, confirmation, biochemical, fluorescence polarization. inhibition, % at 5.96 µM. 2,000 tested, 67% active. shares compounds with PREPL inh. AID 2803, 2010. recombinant PREPL, fluorescence polarization activity probe
# Casp3 counter – CASP3 inhibitor validation, counterassay for project on UBE2N polyubiquitination blockers, biochemical, one dose; 1,400 tested, 4% active; Recombinant caspase-3, Caspase-Glo 3/7 luminescence, 60 min; inhibition, % at 20 µM; AID 488856, 2010; shares compounds with UBC13 polyUb;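 active means mean inhibition across replicates above about 26%, limit read from the data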
# UBC13 confirm – UBC13 polyubiquitination inhibitors, single-point retest, confirmation, biochemical, TR-FRET, single concentration. AID 488859, 2010. shares compounds with UBC13 polyUb. inhibition, % at 10 µM. 1,400 tested, 68% active; in the data active means inhibition above about 45%
# Hits are given with their value; - = inactive; . = no result shown; ! = not active in a repeat. Hits are enriched below; roughly 3.1% of the tested compounds scored in any of these assays. Unless noted, no stated cut-off is given here; in the data, active means inhibition above about 43%; inactive means the rest.
SMILES,PREPL inh,ATG4B inh,MEKK3 PB1 HTS,UBC13 polyUb,MEKK2mut PB1 HTS,MEKK2 WT-MEK5,PREPL confirm,Casp3 counter,UBC13 confirm
C#CCOCCOCCOCCNc1nc(N2CCN(C(=O)CCCCCCCCCCNC(=O)[C@H]([C@@H](C)CC)n3cc(CCCCCN)nn3)CC2)nc(N2CCN(C(=O)CCCCCCCCCCNC(=O)[C@H](CO)n3cc(CCCCCN)nn3)CC2)n1,50.1,-,.,120.4,.,.,51.2,-,123.7
CC1CC(C)(C)CC2(C1)NC(=O)N(CC(=O)Nc1ccc3[nH]c(=O)[nH]c3c1)C2=O (stereo not given),49.4,-,.,76.9,.,.,-,-,-
CCOC(=O)c1sc(NC(=O)CC)nc1C,-,-,-,-,-,-,.,.,.
O=S(=O)(c1cccs1)N1CCN(c2ccccc2F)CC1,-,-,-,-,-,-,.,.,.
C#CCOCCOCCOCCNc1nc(N2CCN(C(=O)CCCCCCCCCCNC(=O)Cn3cc(CCCCCN)nn3)CC2)nc(N2CCN(C(=O)CCCCCCCCCCNC(=O)[C@H]([C@@H](C)CC)n3cc(CCCCN=C(N)N)nn3)CC2)n1,68.3,48.7,.,120.8,.,.,62.2,-,124.4
O=c1oc2ccccc2cc1-c1csc(Cc2nc(-c3ccc(Cl)cc3)cs2)n1,-,-,-,-,-,-,.,.,.
CC[C@@H](C)[C@@H]1CN([C@@H](CN2CCC[C@H]2CN2C(N)=NC[C@@H]2Cc2ccccc2)C(C)C)C(=N)N1CCCC1CCCC1,55.7,-,.,72.3,.,.,50.2,-,76.0
C#CCOCCOCCOCCNc1nc(N2CCN(C(=O)CCCCCCCCCCNC(=O)Cn3cc(C[C@@H](C)O)nn3)CC2)nc(N2CCN(C(=O)CCCCCCCCCCNC(=O)[C@H](CCCN=C(N)N)n3cc(C[C@@H](C)CC)nn3)CC2)n1,47.6,-,.,123.8,.,.,-,-,119.0
CCC[C@@H](CN1CCC[C@H]1CN1C(N)=NC[C@H]1C(C)C)N1C[C@@H]([C@H](C)CC)N(CCCC2CCCC2)C1=N,58.7,-,.,52.6,.,.,54.3,-,-
CCOC(=O)c1cc(CC)sc1NC(=O)c1ccc(N2C(=O)CCC2=O)cc1,-,-,-,-,-,-,.,.,.
COCC(=O)Nc1cc(C(=O)Nc2cccc(C)c2C)ccc1Cl,-,-,-,-,-,-,.,.,.
Cc1ccc(CN2CC(C(=O)Nc3ccc(S(=O)(=O)N4CCCCC4)cc3)CC2=O)cc1 (stereo not given),-,-,-,-,-,-,.,.,.
Cc1ccc(NS(=O)(=O)c2cc(C(=O)NCCCN(C)C)ccc2Cl)cc1Cl,.,-,.,-,.,.,.,.,.
CCOC(=O)CCN1C(=O)c2ccccc2Sc2ncccc21,-,-,-,-,-,-,.,.,.
Cc1ccc(Cc2c(C)nc3nc(SCC(=O)NCCCN4CCCCCC4)nn3c2C)cc1,53.0,-,-,103.1,37.0,234.0,-,-,101.1
Cc1cc(C(=O)Nc2ccc(Cl)cc2)on1,-,-,-,-,-,-,.,.,.
CC1CCC(C(C)C)C(OC(=O)Cn2c(-c3ccc(Br)cc3)[n+](C)c3ccccc32)C1 (stereo not given),48.8,-,-,54.7,-,147.0!,43.7,-,78.2
